ELG1 repair inh: qHTS screen for small molecules that inhibit ELG1-dependent DNA repair in human embryonic kidney (HEK293T) cells expressing luciferase-tagged ELG1. Potency, µM (top dose mostly 46.1 µM), hits mostly inhibitors. AID 504467, 2011. HEK293T ELG1-luciferase reporter, luminescence, 16 h; DNA damage induced by 5-fluorouridine. 330,000 tested, 2.3% active; also: nearly all actives have a fitted effect of over 55% in size
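Luminescence from the luciferase reporter, measured 30 min after ONE-Glo reagent at room temperature, was the read-out. Beforehand, 2,000 cells per well were exposed for 16 hr at 37 °C to 5-fluorouridine together with compound or vehicle.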
SW480 rereplic: A quantitative high throughput screen for small molecules that induce DNA re-replication in SW480 colon adenocarcinoma cells | AID 624297, 2012 | SW480 DNA re-replication, Hoechst DNA content imaging, 48 h | Potency, µM (highest dose often 46.1 µM), usual class: activators | 340,000 tested, 1.8% active; also: nearly all actives have a fitted effect of over 55% in size
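Image-based read-out: total Hoechst fluorescence of nuclei (405 nm excitation, 500-530 nm emission), with hits raising the fraction of high-intensity nuclei. SW480 colon cells incubated 48 hr with compounds at 37 C.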
MCF10A rerep: A quantitative high throughput screen for small molecules that induce DNA re-replication in MCF 10a normal breast cells. MCF 10A DNA re-replication, Hoechst nuclear intensity, 48 h. Potency, µM (series often up to 46.1 µM), usual class: activators. 350,000 tested, 2.9% active. AID 624296, 2012; also: nearly all actives have a fitted effect of over 50% in size
KB-3-1 tox: qHTS assay for MDR1-selective chemotherapeutics: Primary screen using the parental adenocarcinoma cell KB-3-1; Potency, µM (doses to about 46.1 µM), hits mostly cytotoxic; 400,000 tested, 1.4% active; KB-3-1 viability, CellTiter-Glo ATP luminescence, 72 h; also: nearly all actives have a fitted effect of over 60% in size
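Screening of KB-3-1 cells (DMEM, 10% FBS, phenol-red free) ran from lowest to highest compound concentration; after 72 h at 37 °C viability was read luminescently and curves fitted.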
KB-V1 cytotox: qHTS assay for MDR1-selective chemotherapeutics: Primary screen using the drug-selected MDR subline cells KB-V1 | KB-V1 MDR cells viability, CellTiter-Glo, 72 h | Potency, µM (titrated, usually from 46.1 µM), hits mostly cytotoxic | 400,000 tested, 3.4% active; also: nearly all actives have a fitted effect of over 60% in size
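KB-V1 cells (P-gp-expressing MDR subline of KB-3-1) in phenol-red-free DMEM with 10% FBS were exposed to library compounds over a concentration series for 72 h at 37 degrees C. Viability read by CellTiter-Glo luminescence; concentration-effect curves fitted after normalization.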
Of the large screens only hits and unclear results are named; the others gave an inactive call. A selection: hits, their analogues and other compounds. The true share with any hit is near 8.2%. Calls follow the shape of the dose curve; as a rule, active = well fitted curve in the direction sought with a large enough effect; inconclusive = small, poorly fitted or top-dose-only effect, or another doubt; inactive = no such curve, though single readings can be large; an effect the other way counts as inactive or inconclusive.

CCOC(=O)c1c(/N=C/N(C)C)sc(C)c1C	none
N#CCCn1nc(-c2ccccc2)cc1Nc1ccccc1NC(=O)C(F)(F)F	KB-V1 cytotox 20.6µM
CC(=O)c1ccc(Nc2nc(CN)cs2)cc1	none (no result: ELG1 repair inh, SW480 rereplic, MCF10A rerep)
Cc1ccc(NC(=O)COC(=O)c2ccccc2Nc2ccccc2)cc1	none
COc1ccc(Cl)cc1N(C)C(=O)CCc1nc(-c2ccc(C)cc2)no1	ELG1 repair inh inconclusive, KB-V1 cytotox inconclusive
COc1ccc2cc3cc(C(=O)N4CCN(c5cccc(C(F)(F)F)c5)CC4)sc3nc2c1	none (no result: ELG1 repair inh, SW480 rereplic, MCF10A rerep)
Cc1cc(OCCCCOc2ccc(S(N)(=O)=O)c(C)c2)ccc1S(N)(=O)=O	none
COc1ccc(/C=C/c2c(-c3ccc(OC)cc3)oc(=O)c3cc(OC)c(OC)cc23)cc1	ELG1 repair inh 5.8µM
Cc1nn(-c2ccccc2)c(Cl)c1C(=O)NCCCCNC(=O)c1c(C)nn(-c2ccccc2)c1Cl	ELG1 repair inh 16µM
Cc1cc2c(cc(C(=O)OCC(=O)NCc3ccco3)n2C)s1	SW480 rereplic 10µM, MCF10A rerep inconclusive, KB-3-1 tox 5.8µM, KB-V1 cytotox 3.7µM
CN(C)CCOC1(Cc2ccc(F)cc2)CCC(C(C)(C)C)CC1 (centres undefined)	KB-V1 cytotox 16.4µM (no result: ELG1 repair inh)
COC(=O)c1sccc1NC(=O)CN(C)NS(=O)(=O)c1ccc(F)cc1	SW480 rereplic 13µM, MCF10A rerep inconclusive, KB-V1 cytotox inconclusive
COc1ccccc1CCC(=O)N(C)C1CCCN(Cc2ccccc2F)C1 (centres undefined)	none
O=S(Cc1ccc(Cl)cc1)CC(O)COCc1ccc(Cl)cc1 (centres undefined)	KB-V1 cytotox 16µM
O=C1CC(O)(C(F)(F)F)Oc2c1ccc1ccccc21 (centres undefined)	SW480 rereplic inconclusive, MCF10A rerep 20.6µM
CNC(=S)Nc1ccc(-c2nc3ccc(C)cc3s2)cc1	ELG1 repair inh inconclusive, SW480 rereplic inconclusive, MCF10A rerep 22.4µM
CCOc1cc(S(=O)(=O)NCCc2ccc(OC)c(OC)c2)c(OCC)cc1-n1cnnn1	none
COc1cccc(-c2nc(CS(=O)(=O)CC(=O)NCCC(C)C)c(C)o2)c1	ELG1 repair inh inconclusive
O=C(COC(=O)c1ccc([N+](=O)[O-])cc1)Nc1cccnc1Cl	KB-3-1 tox inconclusive (no result: ELG1 repair inh)
CCCn1c(N)c(C(=O)CSc2ncn[nH]2)c(=O)n(C)c1=O	none
Cc1ccc(CN(C(=O)COc2cccc([N+](=O)[O-])c2)c2ccccn2)o1	none (no result: ELG1 repair inh, SW480 rereplic, MCF10A rerep)
O=C(CSc1cn[nH]n1)Nc1ccccc1C(F)(F)F	none
C=CCN1C(=O)S/C(=C/c2ccc(Sc3nc4ccccc4[nH]3)o2)C1=O	MCF10A rerep inconclusive, KB-3-1 tox inconclusive, KB-V1 cytotox 3.7µM
O=C(NC1CCCC1)C(C1CC1)n1c(-c2cc3ccccc3[nH]2)nc2ccccc21 (centres undefined)	KB-V1 cytotox inconclusive (no result: ELG1 repair inh, SW480 rereplic, MCF10A rerep)
CCN(CC)S(=O)(=O)c1cccc(C(=O)OCC(=O)c2ccc3c(c2)OCCO3)c1	KB-V1 cytotox 13µM
Cc1nc(N)c(C#N)c(-c2ccccc2)c1C	none
COc1ccc2ccccc2c1C1NC(=O)NC(C)=C1[N+](=O)[O-] (centres undefined)	none
Cc1ccc(S(=O)(=O)Nc2ccc3nc(C)oc3c2)cc1	KB-3-1 tox inconclusive, KB-V1 cytotox 2.9µM (no result: ELG1 repair inh)
COc1cccc(C(=O)Nc2nc3ccc(S(=O)(=O)N4CCCC4)cc3s2)c1	KB-3-1 tox 13µM, KB-V1 cytotox inconclusive (no result: ELG1 repair inh, SW480 rereplic, MCF10A rerep)
Cc1cc2sc3ccccc3c(=O)c2c(C)c1O	ELG1 repair inh inconclusive, KB-3-1 tox inconclusive, KB-V1 cytotox 18µM

Screens from PubChem.
